A selection: hits, their analogues and other compounds. The true share with any hit is near 3%.
KKLEB tox: counter-screen for CF NF-kB inhibitors: cytotoxicity; KKLEB CF airway cells viability, ATPlite luminescence, overnight; stronger effect = lower value; cells stimulated with P. aeruginosa culture filtrate; activity change (cytotoxicity), % at 5 µM; 360,000 tested, 0.36% active; AID 602141;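 active means corrected activity change at or below -50% at 5 µM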
ABHD5 PLIN5 PPI: inhibitors of human ABHD5-perilipin-5 interaction; inhibition, % at 4 µM; Split G. princeps luciferase complementation, luminescence, 4 h; 360,000 tested, 0.78% active; Q00G26+Q8WTS1;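 active means inhibition above the mean inhibition across every tested compound plus 3 SD, cut at about 22% in these data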;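 further: 0% = DMSO only wells and the 100% control is not disclosed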
Peg3 promoter: Peg3 promoter activity inhibition | 360,000 tested, 1.7% active | HeLa PEG-Prom luciferase reporter, luminescence, overnight | inhibition, % at 20 µM | AID 588405;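 active means inhibition of at least 50% at 20 µM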
CF NFkB inh: inhibitors of cystic fibrosis induced NF-kB; KKLEB NF-kB-GFP reporter, PAF-induced, GFP fluorescence overnight; 360,000 tested, 0.86% active; inhibition, % at 5 µM;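 active means at least 50% inhibition at 5 µM, scaled per plate between neutral and stimulator controls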;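 further: PAF is a Pseudomonas aeruginosa culture filtrate used as stimulus; plate controls were PAF-stimulated DMSO wells for no effect and unstimulated DMSO wells for full effect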
MITF TRPM1 inh: reduces MITF-dependent TRPM1 promoter luciferase signal. SK-MEL-5 TRPM1 promoter luciferase, 24 h. inhibition, % at 12.5 µM. 330,000 tested, 0.83% active;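 active means mean inhibition across replicates of 60% or more, whatever share of single replicates reaches that level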
HIF-2a block: HIF-2a inhibition; 786-0 RCC cells HIF-2a reporter, luciferase luminescence, overnight; inhibition, % at 18.8 µM; 360,000 tested, 0.72% active; AID 624352;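 active means inhibition of the luminescence signal of 40% or more relative to plate controls, in a single-dose primary screen at 18.75 µM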
Mdm2-MdmX confirm: confirmation of inhibitors of human Mdm2/MdmX interaction, set 2. shares compounds with HIF-2a block. SaOS-2 split-luciferase Mdm2/MdmX complementation, luminescence. inhibition, % at 8 µM. 740 tested, 99% active;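 active means mean inhibition of the luminescence signal across two replicates at or above 26 percent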
Target sequence (O15151 whole entry, looked up): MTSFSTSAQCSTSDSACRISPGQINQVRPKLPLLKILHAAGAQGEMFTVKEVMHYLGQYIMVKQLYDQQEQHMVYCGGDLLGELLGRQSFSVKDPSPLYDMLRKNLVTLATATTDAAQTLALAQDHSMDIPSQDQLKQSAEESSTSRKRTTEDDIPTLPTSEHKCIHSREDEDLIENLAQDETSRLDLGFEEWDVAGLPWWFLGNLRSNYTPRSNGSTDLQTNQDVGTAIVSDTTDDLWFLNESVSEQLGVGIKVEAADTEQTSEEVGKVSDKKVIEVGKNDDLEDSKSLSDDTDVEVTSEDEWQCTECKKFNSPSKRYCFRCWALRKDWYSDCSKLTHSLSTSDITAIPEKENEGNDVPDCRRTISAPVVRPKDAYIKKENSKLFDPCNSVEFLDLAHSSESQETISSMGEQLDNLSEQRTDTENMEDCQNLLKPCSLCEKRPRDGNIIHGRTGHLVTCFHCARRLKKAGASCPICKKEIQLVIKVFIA
Target sequence (Q00987 whole entry, looked up): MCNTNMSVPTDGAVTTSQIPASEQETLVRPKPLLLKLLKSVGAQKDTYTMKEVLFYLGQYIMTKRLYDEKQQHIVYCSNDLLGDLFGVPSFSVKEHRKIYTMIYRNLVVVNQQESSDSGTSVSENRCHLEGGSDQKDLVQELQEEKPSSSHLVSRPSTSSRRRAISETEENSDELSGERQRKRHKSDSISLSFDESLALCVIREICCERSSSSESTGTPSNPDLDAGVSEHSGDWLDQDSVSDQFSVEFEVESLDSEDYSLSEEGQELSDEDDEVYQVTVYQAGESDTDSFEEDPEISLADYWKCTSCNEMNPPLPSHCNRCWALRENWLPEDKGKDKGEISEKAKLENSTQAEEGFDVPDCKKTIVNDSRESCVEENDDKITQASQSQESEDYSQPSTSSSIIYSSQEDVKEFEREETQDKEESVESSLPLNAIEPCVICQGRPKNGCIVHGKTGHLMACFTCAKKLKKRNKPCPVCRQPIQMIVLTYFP
HIF-2a conf: confirmation of HIF-2a inhibitors; shares compounds with HIF-2a block; 786-0 RCC cells, HIF-2a luciferase reporter luminescence, overnight; inhibition, % at 18.8 µM; 1,800 tested, 56% active; AID 651580;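 active means mean inhibition across four replicates of at least 40 percent at the single tested concentration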
HIF-1a cs: inhibits HIF-1a reporter, a counter-screen for HIF-2a inhibitors. shares compounds with HIF-2a block. MiaPaCa-2 HIF-1a luciferase reporter, desferoxamine, overnight. inhibition, % at 18.8 µM. 1,800 tested, 72% active;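 active means mean inhibition of the reporter signal across four replicates at the single tested dose of 50% or more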
An asterisk follows results filed as active; ? = inconclusive; . = not tested or not shown; ! = repeats disagree.

SMILES	KKLEB tox	ABHD5 PLIN5 PPI	Peg3 promoter	CF NFkB inh	MITF TRPM1 inh	HIF-2a block	HIF-2a conf	HIF-1a cs	others
CSc1ccc(CNC(=O)C2(C)CCCN(C(C)=O)C2)cc1 (stereo not given)	-2	-1	-5	16	.	1	.	.
N=c1c2c(-c3ccccc3)c(-c3ccccc3)n(Cc3ccco3)c2ncn1CCCN1CCOCC1	0	3	99*	22	3	7	.	.	Mdm2-MdmX confirm=102*
Cc1nc(/C(=N/O)C(N)=O)cs1	-11	-10	11	-17	-11	45*	-11	-5
Cc1cccc(CNC(=O)C2CCC(=O)N(CC3CCCCC3)C2)c1 (stereo not given)	-1	5	2	8	.	-29	.	.
COCC(=O)N1CCC(Oc2ccc(C(=O)NC3Cc4ccccc4C3)cc2)CC1	9	0	22	7	7	44*	43*	49
CC(=O)Nc1ccc(N=c2cc([N+](=O)[O-])cc(Cl)n2O)cc1	-6	-1	-13	-3	20	-19	.	.
CCn1nc([N+](=O)[O-])c(C(C#N)c2nc3cc(C(F)(F)F)ccc3s2)c(Cl)c1=O (stereo not given)	-35	1	14	61*	24	-16	.	.	Mdm2-MdmX confirm=97*
O=C(CSc1nnc(-c2ccccc2)o1)Nc1ccccc1F	1	-5	39	-8	.	49*	66*	61*
COc1ccc(C(=O)Nc2ncccc2C)cc1S(=O)(=O)N1CCOCC1	2	-6	-7	-12	1	13	.	.
N#CC(C#N)=C1C=CC=CN1/C(=C\c1ccccc1Cl)C(=O)c1ccccc1	-58*	19	108*	81*	77*	97*	88*	94*
CS/C(=N\S(=O)(=O)c1ccccc1)c1ccccc1	0	4	-1	11	8	13	.	.
CC(C)N(CCNC(=O)c1ccc(CS(=O)(=O)c2c(Cl)cccc2Cl)o1)Cc1ccccc1	1	1	-17	1	-6	3	.	.
CCC(C)(C)c1ccc(OCCCC[n+]2ccc(C)cc2)c(C(C)(C)CC)c1	.	.	.	.	.	.	.	.	Mdm2-MdmX confirm=102*
CCOC(=O)/C(C#N)=C/c1c[nH]c2ccccc12	-3	4	-180	-18	-4	-148	.	.
COC(=O)c1ccc(Sc2nnnn2-c2ccccc2)c([N+](=O)[O-])c1	-9	13	36	44	53	40*	4	-14
COc1ccc(NC(=S)NC(NC(=O)c2cccc(Cl)c2)C(Cl)(Cl)Cl)c([N+](=O)[O-])c1 (stereo not given)	6	-19	34	24	-13	-40	.	.
Cc1ccc(C2=NN(C(=O)CCl)C(c3cccs3)C2)o1 (stereo not given)	-21	13	60*	46	73*	84*	2	51*	Mdm2-MdmX confirm=101*
CC(C)CCN1CCC(n2nccc2NC(=O)c2ccc3c(c2)OCO3)CC1	3	-1	-1	-6	16	9	.	.
COc1cccc(NC(=O)CCNC(=O)C2CCN(S(=O)(=O)c3ccc(F)cc3)CC2)c1	3	-7	-10	-7	3	12	.	.
CCC(C)(C)c1ccc(OCCCC[n+]2cccc(C)c2C)c(C(C)(C)CC)c1	-32	13	107*	47	71*	88*	77*	107*	Mdm2-MdmX confirm=103*
CCCCC(NC(=O)CCc1c(C)c2cc3c4c(oc3c(C)c2oc1=O)CCCC4)C(=O)O (stereo not given)	5	5	-14	-3	-1	53*	55*	35
Cc1cccc(N2CCN(C(=S)Nc3ccc4nc(N5CCN(C)CC5)cc(C)c4c3)CC2)c1C	-73*	0	104*	43	96*	82*	-3	105*
COc1ccc(C(NC(=O)c2c(F)c(F)c(F)c(F)c2F)c2ccccc2)cc1 (stereo not given)	-12	-10	93*	-14	40	83*	57*	100*
Cc1cccc2sc(NNC(=O)c3ccc(S(=O)(=O)N4CC(C)CC(C)C4)cc3)nc12 (stereo not given)	-16	38*	99*	34	78*	48*	-4	100*	Mdm2-MdmX confirm=90*
CC(=O)OCCCNc1cc(Sc2nc3ccccc3s2)c2nonc2c1[N+](=O)[O-]	2	-13	105*	2	22	32	.	.	Mdm2-MdmX confirm=103*
SMILES	KKLEB tox	ABHD5 PLIN5 PPI	Peg3 promoter	CF NFkB inh	MITF TRPM1 inh	HIF-2a block	HIF-2a conf	HIF-1a cs	others
CCOC(=O)CCc1ccc(NC(=O)/C=C/c2ccc([N+](=O)[O-])o2)cc1	-12	-7	14	36	?	91*	54*	107*
O=C(N/N=C\c1c(O)ccc2ccccc12)c1ccc(O)cc1	-12	2	39	9	36	-62	.	.
CCOc1ccc2oc(C(=O)N3CCN(c4ccccc4OCC)CC3)c(C)c2c1	-1	-10	27	9	14	9	.	.
Cc1cccc2nc(-c3ccco3)c(Nc3ccccc3)n12	0	7	3	-13	4	15	.	.
COc1ccc(OCCNc2cc(N3CCCCC3)ccc2[N+](=O)[O-])cc1	-13	-3	-10	13	0	-19	.	.
CCOc1ccc2nc(SCc3ccc(CC(=O)O)cc3)c(C#N)cc2c1	-3	-10	13	16	1	83*	89*	57*
Nc1nc2ccc(S(=O)(=O)c3ccc4nc(N)sc4c3)cc2s1	-20	4	13	17	-2	48*	41*	-20
Cc1oc(-c2cccc(Cl)c2)nc1CN1CCC(C(=O)NCc2ccco2)CC1	-1	6	4	13	6	-6	.	.
O=C(NC(NC(=S)Nc1ccccc1Cl)C(Cl)(Cl)Cl)c1cccc(Cl)c1 (stereo not given)	-32	-1	46	45	2	44*	19	102*
COc1cccc(/C=C2\SC(=S)N(CCC(=O)Nc3ccc(O)cc3)C2=O)c1	13	7	-103	13	-43	-86	.	.
Nc1ccc(-c2ncc(-c3ccccc3)o2)cc1	0	-4	-75	-38	58	78*	92*	62*
CC(Nc1ncnc2sccc12)c1ccccc1 (stereo not given)	2	3	14	-4	23	15	.	.
COc1ccc(-n2ncc(Cl)c(Cl)c2=O)cc1	-78*	4	105*	89*	.	95*	96*	107*	Mdm2-MdmX confirm=102*

High-throughput results (PubChem BioAssay)
